Results on 19 compounds are retold here after PubChem BioAssay (NCATS).

Where “and” joins values, the source holds several entries; their conditions need not be identical. Equal values may be shown once. Inconclusive results are not listed. The source holds several records for some structures; these can differ, active in one and inactive in another. Calls of active or inactive are those of the source. Calls follow the shape of the dose curve; as a rule, active = well fitted curve in the direction sought with a large enough effect; inconclusive = small, poorly fitted or top-dose-only effect, or another doubt; inactive = no such curve, though single readings can be large; an effect the other way counts as inactive or inconclusive.

Experiment [1] in a line: NS1 protein of Zika virus - qHTS assay to identify small molecule inhibitors in human HEK 293 cells (AID 1347053). Also: nearly all actives have a fitted effect of over 55% in size. The gist of the method: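 TR-FRET signal from two anti-ZIKV NS1 antibodies quantified NS1 in HEK 293 cells 24 h after MR766 infection at MOI = 0.5; compounds were added 1 h before virus. Uninfected cells and infected cells defined the NS1 normalization range.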
Background: In qHTS, concentration-response curves come from the screen itself.

Experiment [2] can be described thus: qHTS of pediatric cancer cell lines to identify multiple opportunities for drug repurposing: Primary screen for TC32 cells (AID 1347089). Also: nearly all actives have a fitted effect of over 60% in size. The gist of the method:
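Luminescent CellTiter-Glo read-out of metabolically active TC32 cells after 48 h compound exposure. Primary: MIPE 11-point, 0.78 nM–46 µM; NPC 8-point, 0.59 nM–46 µM. Confirmatory: 11-point dilutions.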

A short description of experiment [3]: qHTS of pediatric cancer cell lines to identify multiple opportunities for drug repurposing: Primary screen for DAOY cells (AID 1347090). Also: nearly all actives have a fitted effect of over 55% in size. The gist of the method: (§1)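 Viability measured as metabolically active cells via CellTiter-Glo luminescence following 48 hours of compound exposure, 11-point dilutions in confirmatory testing. 500-1,000 cells/well plated 5 hours before dosing; controls were DMSO and 2.3 µM bortezomib.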

Experiment [4] in a line: qHTS of pediatric cancer cell lines to identify multiple opportunities for drug repurposing: Primary screen for SJ-GBM2 cells (AID 1347091). The gist of the method: as §1
Experiment [5] can be described thus: qHTS of pediatric cancer cell lines to identify multiple opportunities for drug repurposing: Primary screen for A673 cells (AID 1347092). Also: nearly all actives have a fitted effect of over 45% in size. The gist of the method: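 A673 cells (500-1,000 cells/well in growth media) were pre-incubated 5 h at 37 degrees C, then exposed to compounds for 48 h. Viability was read as CellTiter-Glo luminescence; concentration-response curves came directly from the primary screen.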

Experiment [6] is described as follows: qHTS of pediatric cancer cell lines to identify multiple opportunities for drug repurposing: Primary screen for BT-37 cells (AID 1347094). The gist of the method:
(§2)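 Plated cells (500-1,000 per well, growth media) were allowed to settle for 5 hours, treated with compound dilutions for 48 hours, then lysed with CellTiter-Glo for 15 min at room temperature before luminescence reading.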

Experiment [7] can be described thus: qHTS of pediatric cancer cell lines to identify multiple opportunities for drug repurposing: Primary screen for NB-EBc1 cells (AID 1347095). The gist of the method: as §2
A short description of experiment [8]: qHTS of pediatric cancer cell lines to identify multiple opportunities for drug repurposing: Primary screen for SK-N-MC cells (AID 1347093). The gist of the method:
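Metabolically active cells were quantified by ATP-dependent luminescence (CellTiter-Glo, 15 min at room temperature) following 48 h treatment. Cells had been plated at 500-1,000 per well and settled for 5 h beforehand.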
Potency is read from the fitted curve at half-maximal effect.

With `CC(=O)Oc1ccccc1C(=O)Nc1ncc([N+](=O)[O-])s1`, the Potency entry in experiment [1] and in experiment [2] was “inactive” each time. Moreover, the Potency in experiment [3] is 13.6 µM (active); in experiment [4], 8.55 µM (active); in experiment [5] it was 42.9 µM (active); in experiment [6], 28 µM (active) and 19.5 µM (active); in experiment [7], 10.8 µM (active) and 15 µM (active).
Take `CCn1cc(C(=O)O)c(=O)c2cc(F)c(N3CCNCC3)nc21`: the Potency result in experiment [1], in experiment [2], in experiment [3], in experiment [5], in experiment [8] and in experiment [6] was “inactive” in each case. For the same compound, the Potency entry in experiment [7] is “inactive”.
Take `Cc1nnc(C(=O)NC(C)(C)c2nc(C(=O)NCc3ccc(F)cc3)c(O)c(=O)n2C)o1`: the Potency entry in experiment [1], in experiment [2], in experiment [3], in experiment [4], in experiment [5] and in experiment [6] was “inactive” each time. Moreover, the Potency result in experiment [7] was “inactive”.
Consider `Cc1cccc(N(C)C(=S)Oc2ccc3ccccc3c2)c1`, for which the Potency result in experiment [1], in experiment [2], in experiment [3], in experiment [5], in experiment [6] and in experiment [7] was “inactive” in each case.
As for `CN1CCN(c2c(F)cc3c(=O)c(C(=O)O)cn4c3c2OCN4C)CC1`, the Potency result in experiment [1], in experiment [2], in experiment [3], in experiment [5], in experiment [8] and in experiment [6] was “inactive” each time. Also, the Potency entry in experiment [7] was “inactive”.
Take `CCN[C@H]1C[C@H](C)S(=O)(=O)c2sc(S(N)(=O)=O)cc21`: the Potency result in experiment [1], in experiment [2], in experiment [3], in experiment [5], in experiment [8] and in experiment [6] was “inactive” throughout. The Potency result in experiment [7] is “inactive”.
Regarding `O=NN(CCCl)C(=O)NC1CCCCC1`, the Potency result in experiment [1], in experiment [2], in experiment [3], in experiment [4], in experiment [5] and in experiment [6] was “inactive” throughout. In experiment [7], the Potency entry was “inactive”.
As to `O=C(O)CSCC(=O)NC1CCSC1=O` (stereo unspecified), the Potency result in experiment [1], in experiment [2], in experiment [3], in experiment [4], in experiment [5] and in experiment [6] was “inactive” in each case. For the same compound, the Potency result in experiment [7] was “inactive”.
As to `CC1(C)[C@H](C(=O)O)N2C(=O)C[C@H]2S1(=O)=O`, the Potency result in experiment [1], in experiment [2], in experiment [3], in experiment [4], in experiment [5] and in experiment [6] was “inactive” in each case. Moreover, the Potency entry in experiment [7] was “inactive”.
With `Nc1nc(=S)c2[nH]cnc2[nH]1`, the Potency result in experiment [1] was “inactive”. Besides, the Potency in experiment [2] was 3.33 µM (active); in experiment [3] it was 2.11 µM (active) and 1.87 µM (active); in experiment [5] it was 841 nM (active) and 743 nM (active); in experiment [8], 2.99 µM (active) and 1.66 µM (active); in experiment [6] it was 2.46 µM (active) and 1.93 µM (active); in experiment [7], 743 nM (active).
Take `CN(C)CCc1c[nH]c2ccc(C[C@H]3COC(=O)N3)cc12`: the Potency result in experiment [1], in experiment [2], in experiment [3], in experiment [5], in experiment [8] and in experiment [6] was “inactive” in each case. The Potency entry in experiment [7] was “inactive”.
With `Nc1ccc(S(=O)(=O)Nc2ccccn2)cc1`, the Potency result in experiment [1], in experiment [2], in experiment [3], in experiment [5], in experiment [8] and in experiment [6] was “inactive” each time. For the same compound, the Potency entry in experiment [7] was “inactive”.
Consider `OC(Cn1cncn1)(Cn1cncn1)c1ccc(F)cc1F`, for which the Potency result in experiment [1], in experiment [2], in experiment [3], in experiment [4], in experiment [5] and in experiment [6] was “inactive” throughout. Besides, the Potency entry in experiment [7] is “inactive”.
For the compound `CCn1cc(C(=O)O)c(=O)c2cc(F)c(N3CCN(C)CC3)cc21`, the Potency result in experiment [1], in experiment [2], in experiment [3], in experiment [5], in experiment [8] and in experiment [6] was “inactive” in each case. Besides, in experiment [7], the Potency entry was “inactive”.
`O=C(O)c1cn(C2CC2)c2cc(N3CCNCC3)c(F)cc2c1=O`: the Potency result in experiment [1], in experiment [2], in experiment [3], in experiment [5], in experiment [8] and in experiment [6] was “inactive” in each case. The Potency entry in experiment [7] is “inactive”.
As for `CN(C)CCc1c[nH]c2ccc(CS(=O)(=O)N3CCCC3)cc12`, the Potency entry in experiment [1], in experiment [2], in experiment [3], in experiment [5], in experiment [8] and in experiment [6] was “inactive” throughout. Moreover, in experiment [7], the Potency entry was “inactive”.
As for `N[C@@H](C(=O)N[C@@H]1C(=O)N2C(C(=O)O)=C(Cl)CS[C@H]12)c1ccccc1`, the Potency entry in experiment [1], in experiment [2], in experiment [3], in experiment [5], in experiment [8] and in experiment [6] was “inactive” in each case. In experiment [7], the Potency entry was “inactive”.
With `CC(C)(Sc1cc(C(C)(C)C)c(O)c(C(C)(C)C)c1)Sc1cc(C(C)(C)C)c(O)c(C(C)(C)C)c1`, the Potency entry in experiment [1], in experiment [2], in experiment [3], in experiment [4], in experiment [6] and in experiment [7] was “inactive” each time.
For the compound `CN(C)c1ccc(C(=C2C=CC(=[N+](C)C)C=C2)c2ccc(N(C)C)cc2)cc1`, the Potency result was “inactive and 3.72 µM (active)” in experiment [1]; 2.64 µM (active) and 1.17 µM (active) in experiment [2]; 2.66 µM (active) and 1.48 µM (active) in experiment [3]; 1.06 µM (active) and 93.5 nM (active) in experiment [5]; 1.06 µM (active) in experiment [8]; 1.23 µM (active) and 685 nM (active) in experiment [6]. For the same compound, the Potency in experiment [7] was 2.99 µM (active) and 935 nM (active).
